In PubChem BioAssay AID651815 (National Center for Advancing Translational Sciences (NCATS), 2012):
“And” between values parts separate entries of the source, which are not always exact repeats. Equal entries are not always repeated. The whole screen tested about 2,100 compounds, of which about 1,100 (52%) were called active. Another 29% or so got no clear call; they are omitted. The set was probably picked from earlier hits. The list shows a part of the results. Values without a mark were called inactive. Calls come from the whole dose curve; as a rule, active = well fitted inhibition curve with a large enough effect; inconclusive = small, poorly fitted or top-dose-only effect; inactive = no such curve, though single readings can be large or run the other way.
% is set by controls: 0 for no effect and ±100 for the full control effect; potency is the fitted concentration of half-maximal effect.
Note: nearly all actives have a fitted effect of over 65% in size.

What follows are compounds tested against DNA dC->dU-editing enzyme APOBEC-3F (Homo sapiens) (UniProt Q8IUX4) (assay: qHTS for inhibitors of Vif-A3F interactions: Cherry picks counterscreen). Settings: HeLa A3F-eYFP/Vif cells, eYFP fluorescence, 24 h; series mostly up to 46.1 µM; activity, negative = inhibitor: at the top concentration.
DNA dC->dU-editing enzyme APOBEC-3F (Homo sapiens), sequence (Q8IUX4 whole entry, looked up): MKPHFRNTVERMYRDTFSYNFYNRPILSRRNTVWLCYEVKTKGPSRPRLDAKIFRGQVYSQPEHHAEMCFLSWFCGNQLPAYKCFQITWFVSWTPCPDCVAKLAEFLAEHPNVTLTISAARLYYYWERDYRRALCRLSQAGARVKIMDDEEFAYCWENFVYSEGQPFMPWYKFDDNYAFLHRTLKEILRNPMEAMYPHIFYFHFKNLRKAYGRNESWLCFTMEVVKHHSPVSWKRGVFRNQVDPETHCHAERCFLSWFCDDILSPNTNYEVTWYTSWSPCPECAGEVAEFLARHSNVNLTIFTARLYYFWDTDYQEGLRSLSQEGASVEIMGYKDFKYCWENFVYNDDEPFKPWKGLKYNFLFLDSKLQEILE
In short: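 Rescue of Vif-driven A3F-eYFP degradation read as cellular eYFP fluorescence after 24 h compound exposure (several concentrations) in stable HeLa cells; MG132 (2 mM stock) as positive control.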
CN(C)c1ccc(/C=C/c2ccnc3c(Cl)cccc23)cc1 was tested, and the Potency was 9.2 µM (active). For COc1cc(/C=N/Nc2ccc(Cl)nn2)cc(OC)c1O, the “activity, negative = inhibitor” value was 0.483% [at 36.9 µM]. With CCN(CC)c1nc(C)c(C(=S)Nc2cc([N+](=O)[O-])ccc2Cl)s1 the “activity, negative = inhibitor” value was -0.0972%. For Cn1nnc2c[n+](CC(=O)c3ccc(Cl)cc3)cc(Br)c21, the Potency was 17.7 µM (active). For CCOC(=O)c1c(C)nc2sc(C(=O)Nc3ccc(OC)cc3)c(N)c2c1-c1ccc(OC)cc1, the Potency was 2.8 µM (active). With CC1=C(n2nnc3ccccc32)C(c2ccccc2)C(C#N)=C(N)O1 (configuration not stated) the “activity, negative = inhibitor” value was -24.2%. CN(C)c1ccc(/C=C/c2ccnc3ccc(I)cc23)cc1 was tested, and the Potency was 6.51 µM (active). With COC(=O)c1sccc1NC(=S)Nc1cc(C)cc(C)c1 the “activity, negative = inhibitor” value was 7.32%. In the case of Brc1ccc2c(c1)C(c1cccnc1)=NNC(c1cccs1)=N2, the Potency was 14 µM (active). In the case of N#Cc1c(C(F)(F)F)cc(-c2ccccc2)nc1SCc1nc(N)nc(N2CCOCC2)n1, the Potency was 16.4 µM (active). In the case of COc1ccc(NC2=CC(=O)CC(c3ccccc3)C2)c(OC)c1 (configuration not stated), the Potency was 5.59 µM (active). CSc1ccccc1NC(=O)COC(=O)/C=C/c1ccco1 was tested, and the “activity, negative = inhibitor” value was 4.47%. With COc1ccc(C)cc1Nc1c2c(nc3ccccc13)CCC2 the Potency was 1.98 µM (active). With CNc1ccc(/C=C/c2ccnc3ccccc23)cc1 the Potency was 20.6 µM (active). For CCc1cc(/C=C/c2ccnc3ccccc23)ccc1N(C)C, the Potency was 20.6 µM (active). O=C1c2cccc3c(N4CCCCC4)ccc(c23)C(=O)N1c1ccc(O)cc1 was tested, and the “activity, negative = inhibitor” value was 36.7% [at 36.9 µM]. For COC(=O)C1=COC(C)C2CN3CCc4c([nH]c5cc(OC)c(OC)cc45)C3CC12 (configuration not stated), the “activity, negative = inhibitor” value was -28.4%. For Cn1ncc(N=Cc2c(O)ccc3ccccc23)c1C(=O)Nc1cccc(Cl)c1, the Potency was 14.6 µM (active). For CCC(C)Sc1ccc(-c2nc3cc(C)ccn3c2NC2CCCCC2)cc1 (configuration not stated), the “activity, negative = inhibitor” value was -10.9%. In the case of Cc1ccc2nc(C)c(C(=O)NN=C3CCCCCC3)n2c1, the “activity, negative = inhibitor” value was -27.5% [at 36.9 µM]. For CCCCN(CCC(=O)O)c1ccc(/C=C/c2ccnc3ccccc23)cc1, the Potency was 18.4 µM (active). CN1C(=O)c2cccc(NCCCN3C(=O)c4ccccc4C3=O)c2C1=O was tested, and the Potency was 18.4 µM (active). For O=C(NCc1cc(C(F)(F)F)ccc1Cl)c1cccc2c1C(=O)c1ccc(N3CCOCC3)cc1S2(=O)=O, the Potency was 18.4 µM (active). In the case of Cc1ccc(NC(=O)/C=C/c2ccc([N+](=O)[O-])s2)c(C)c1, the Potency was 18.4 µM (active). With Cc1ccnc(NC(=S)NC(=O)/C=C/c2ccco2)c1 the Potency was 11.2 µM (active). With CCCCN1C(=O)/C(=C/C=C2\Oc3ccccc3N2CC)SC1=S the “activity, negative = inhibitor” value was -0.0599% [at 36.9 µM]. For COc1cc(C(=O)Nc2ccc3c(c2)ncn3C)cc(OC)c1OC, the Potency was 5.59 µM (active). In the case of Nc1nn(-c2ccccc2)c(N)c1N=Nc1ccccc1, the Potency was 2.23 µM (active). O=C(Cn1c(=O)n(Cc2ccco2)c(=O)c2sc3ccccc3c21)Nc1ccccc1C(F)(F)F was tested, and the Potency was 23.1 µM (active). For FC(F)(Cl)c1nnc2ccc(Cl)nn12, the Potency was 6.27 µM (active). COc1ccc2c(C)cc(SCC#N)nc2c1 was tested, and the Potency was 16.4 µM (active). For COc1ccccc1N=C1NC(=O)/C(=C/c2ccc(N(C)C)cc2)S1, the Potency was 6.51 µM (active). For Fc1ccccc1Nc1nc2ccccc2n2nnnc12, the Potency was 14.6 µM (active). In the case of COc1ccc(C(=O)C[n+]2cccc3cc(Cl)ccc32)cc1, the Potency was 20.6 µM (active). For Cc1cc([N+](=O)[O-])ccc1-c1ccc(/C=N/NC(=O)c2ccc(Br)o2)o1, the Potency was 20.6 µM (active). CCC(=O)Nc1ccccc1-c1nc2ccccc2n(C(C)C(=O)Nc2ccc(OC)cc2)c1=O (configuration not stated) was tested, and the Potency was 16.4 µM (active). For O=C(N/N=C/c1cccc2ccccc12)c1cc2ccccc2o1, the Potency was 7.9 µM (active). For N#CC(C#N)=C1C=C2C=C(N3CCOCC3)CCC2CC1 (configuration not stated), the “activity, negative = inhibitor” value was 24.4%. With O=C1CC(c2ccccc2)Cc2[nH]c(=O)c(-c3nc(-c4cccc(Cl)c4)cs3)cc21 (configuration not stated) the Potency was 4.11 µM (active). CC(C)CN(CC(C)C)S(=O)(=O)c1ccc(C(=O)Nc2sc3c(c2C(N)=O)CCN(C(C)C)C3)cc1 was tested, and the Potency was 20.6 µM (active). For CCN(CC)c1ccc(/C=C2\C(=N)N3N=C(CC(=O)N4CCOCC4)SC3=NC2=O)cc1, the Potency was 0.0353 µM (active). For CC(C)(C)c1ccc(-c2csc(NC(=O)CN3C(=O)NC4(CCCCC4)C3=O)n2)cc1, the “activity, negative = inhibitor” value was -14.8%. With CCCc1nc2c(C)cc(Br)cn2c1Cc1ccccc1 the “activity, negative = inhibitor” value was -9.85% [at 36.9 µM]. For CC(=O)N1CCc2c(sc(NC(=O)CSc3ccccc3)c2-c2nc3ccccc3s2)C1, the Potency was 16.4 µM (active). In the case of O=C1/C(=C/c2ccc(N3CCCC3)cc2)NC(=S)N1C1CC1, the Potency was 14.6 µM (active). For CCCNC(=O)c1ccccc1NC(=O)c1ccc2c(c1)NC(=O)C(C)S2 (configuration not stated), the Potency was 6.27 µM (active). For CCOC(=O)/C=c1/s/c(=C\c2c(OC)ccc3ccccc23)c(=O)n1CC(=O)NCC1CCCO1 (configuration not stated), the Potency was 9.94 µM (active). For Cc1ccc(N2C(=O)CS/C2=C(\C(Cl)=C(Cl)Cl)[N+](=O)[O-])cc1, the “activity, negative = inhibitor” value was -2.43%. With O=C(c1ccc(CS(=O)c2ccccc2Cl)o1)N1CCN(c2ccccc2F)CC1 (configuration not stated) the Potency was 1.84 µM (active). CC(=O)Nc1sc2c(c1-c1nc3ccccc3s1)CCN(C(C)C)C2 was tested, and the Potency was 3.26 µM (active). Fc1ccc(COc2ccc3ccccc3c2CNc2nn[nH]n2)cc1 was tested, and the Potency was 19.8 µM (active). In the case of Cc1ccccc1NC(=O)CSC1=C(C#N)C(c2ccsc2)CC(=O)N1 (configuration not stated), the “activity, negative = inhibitor” value was -26.6% [at 36.9 µM]. Cc1cccc2cc3c(N)c(C(=O)N4CCOCC4)sc3nc12 was tested, and the Potency was 16.4 µM (active). N#C/C(=C\c1cccnc1)c1nc2ccccc2[nH]1 was tested, and the Potency was 14 µM (active). In the case of CCOc1cc(/C=C(\C#N)c2nc(-c3cccs3)c(NC(C)=O)s2)ccc1O, the “activity, negative = inhibitor” value was 39.2%. COc1cc(C(=O)NCC(=O)N2CCN(S(=O)(=O)c3cc(C)ccc3C)CC2)cc(OC)c1OC was tested, and the Potency was 3.96 µM (active). With CCc1ccc(C(=O)/C=C/c2ccc([N+](=O)[O-])o2)cc1 the Potency was 15.8 µM (active). In the case of CCCCn1c(N)c(N(CCC(C)C)C(=O)c2ccc([N+](=O)[O-])o2)c(=O)[nH]c1=O, the “activity, negative = inhibitor” value was -13.3%. With COC(=O)/C(=C\Nc1ccc(Cl)cc1Cl)NC(=O)c1ccc(OC)cc1 the Potency was 3.96 µM (active). CCNc1cc(N2CCN(C3CCCCC3)CC2)c2noc3c2c1C(=O)c1ccccc1-3 was tested, and the Potency was 13 µM (active). For CCC(=O)NC(=S)Nc1cccc(Cl)c1N1CCCC1, the “activity, negative = inhibitor” value was -20.3%. O=C(CSc1n[nH]c(-c2ccccn2)n1)Nc1ccc(Cl)cc1 was tested, and the “activity, negative = inhibitor” value was 28.8%. COc1cccc(-c2ccc3c(N)c(C(=O)c4ccc(Br)cc4)sc3n2)c1 was tested, and the Potency was 23.1 µM (active). For CCOC(=O)CSC1=C(C#N)C(c2ccc(C)s2)CC(=O)N1 (configuration not stated), the Potency was 1.98 µM (active). In the case of CC12CC3CC(C)(C1)CC(C(=O)NC(=S)N1CCOCC1)(C3)C2, the “activity, negative = inhibitor” value was -2.22% [at 36.9 µM]. With CCOC(=O)C1=C(Cc2ccc(F)cc2)C(=O)c2ccccc2C1=O the Potency was 16.4 µM (active). For CC1=CC(C)(C)NC(=S)N1c1ccc2ccccc2c1, the “activity, negative = inhibitor” value was 5.28% [at 36.9 µM]. With Cc1sc2nc(CSc3nnnn3-c3ccc(Cl)cc3)[nH]c(=O)c2c1C the “activity, negative = inhibitor” value was -21.8%. In the case of CCOc1ccc(-n2nnnc2SCC(=O)c2ccccc2)cc1, the Potency was 15.8 µM (active). In the case of CC1(C(=O)NCc2ccccc2)Cc2c(-c3cccc(C(N)=O)c3)ccnc2O1 (configuration not stated), the Potency was 7.04 µM (active). COc1cc(-c2noc(C)c2/C=C/c2ccc(OC(C)=O)cc2)cc(OC)c1OC was tested, and the Potency was 0.627 µM (active). O=c1c2ccccc2sc2ccc(NCCCN3CCOCC3)cc12 was tested, and the Potency was 16.4 µM (active). CCOC(=O)c1ccc(NC(=S)Nc2cccc(C)n2)cc1 was tested, and the “activity, negative = inhibitor” value was -17.8%. CCN1CCc2c(sc(-n3cccc3)c2C(C)NC(=O)Nc2ccc(C(=O)OC)cc2)C1 (configuration not stated) was tested, and the “activity, negative = inhibitor” value was 8.59%. With COc1ccc(NC(=O)C2Cc3c(-c4cccc(C(C)=O)c4)ccnc3O2)cc1 (configuration not stated) the Potency was 3.53 µM (active). With Cc1cc2nc3c(=O)n(C4CCCCC4)c(=O)[nH]c3nc2cc1N the Potency was 9.2 µM (active). In the case of Cc1ccccc1OCC(=O)NNC(=O)Nc1ccc(Cl)cc1, the Potency was 4.98 µM (active). In the case of CN(C)c1ccc(/C=C/c2cnnc3ccccc23)cc1, the Potency was 20.6 µM (active). In the case of Cc1cccc2cc3c(N)c(C(=O)N4CCCc5ccccc54)sc3nc12, the Potency was 20.6 µM (active). For Cn1cc(/C=C2\SC(=S)N(NC(=O)c3cccc(Cl)c3)C2=O)c2ccccc21, the Potency was 16.4 µM (active). Oc1ccc(-c2nc(-c3ccc(O)c(O)c3)cs2)cc1 was tested, and the Potency was 1.25 µM (active). With c1ccc(N=Nc2ccc3cccccc2-3)cc1 the Potency was 15.8 µM (active). In the case of CC(=O)Nc1ccc(-c2ccnc3c2CC(C(=O)NCc2ccccc2)O3)cc1 (configuration not stated), the Potency was 1.12 µM (active). For N#Cc1c(C(F)(F)F)cc(-c2cccs2)nc1SCC(=O)Nc1cccc(C(F)(F)F)c1, the Potency was 20.6 µM (active). N#C/C(=C\c1ccc(C(=O)O)cc1)c1nc2sc3c(c2c(=O)[nH]1)CCCC3 was tested, and the “activity, negative = inhibitor” value was -7.1%. CCOC(=O)/C=c1\s/c(=C\c2ccccc2C)c(=O)n1CC(=O)NCc1ccc2c(c1)OCO2 was tested, and the Potency was 14 µM (active). For Cc1ccc(/C=N/NC(=O)c2nc3nc(C)cc(C)n3n2)cc1, the “activity, negative = inhibitor” value was 7.3%. For CCOC(=O)C(=Cc1ccc(-n2cncn2)cc1)C(=O)OCC, the Potency was 7.9 µM (active). CCN1/C(=C/C=C2/SC(=Nc3cccc4ncccc34)N(C)C2=O)Sc2ccccc21 was tested, and the Potency was 2.31 µM (active). In the case of CC(C)n1cc(NC(=O)c2cc(-c3ccccc3)on2)cn1, the Potency was 3.53 µM (active). COc1ccc(NC(=O)CSc2ccc3c4c(cccc24)C(=O)c2ccccc2-3)cc1 was tested, and the Potency was 14.6 µM (active). In the case of Nc1[nH]c2cc([N+](=O)[O-])ccc2c1-c1ccccn1, the Potency was 20.6 µM (active). With COc1ccc(-n2nnnc2-c2cccc(OC)c2)cc1 the Potency was 1.25 µM (active). With C/C(CC(=O)NCc1ccco1)=N\NC(=O)COc1ccc(Cl)cc1Cl the Potency was 12.5 µM (active). Cn1c(/C=C/c2ccc([N+](=O)[O-])o2)nc2ccccc2c1=O was tested, and the Potency was 23.1 µM (active). With COC(=O)C1C2CC3c4[nH]c5cc(OC)ccc5c4CCN3CC2CC(OC2CCCCO2)C1OC (configuration not stated) the “activity, negative = inhibitor” value was -27.1%. Nc1nc2n[nH]nc2c(=O)[nH]1 was tested, and the Potency was 9.2 µM (active) and 3.96 µM (active).
